The record followed here is PubChem BioAssay (NCATS).

Structures are written as SMILES. Inconclusive results are not listed. Calls of active or inactive are those of the source. The call rests on the fitted dose curve; in most records, active means well fitted curve in the direction sought with a large enough effect; inconclusive means small, poorly fitted or top-dose-only effect, or another doubt; inactive means no such curve, though single readings can be large; an effect the other way counts as inactive or inconclusive.

The nature of assay [1]: Quantitative High-Throughput drug screen in 47 multiple myeloma cell lines against the NCATS MIPE library collection: FR4_PLB cell viability assay (AID 1918924; further: nearly all actives have a fitted effect of over 35% in size). In outline:
(§1)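 Relative luminescence from CellTiter-Glo served as the viability signal, referenced to DMSO-treated (100%) and cell-free medium (0%) controls. Treatment lasted 48 hours at 37C with 500 cells per well.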

Assay [2] is described as follows: Quantitative High-Throughput drug screen in 47 multiple myeloma cell lines against the NCATS MIPE library collection: Delta47_JCRB cell viability assay (AID 1918925; further: nearly all actives have a fitted effect of over 45% in size). In a few lines:
(§2)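 We plated 500 myeloma cells per well, pinned in MIPE 4.0 compounds, and incubated for 48 hours at 37C. ATP was then quantified with CellTiter-Glo, with DMSO and media-only wells defining 100% and 0%.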

Assay [3] is described as follows: Quantitative High-Throughput drug screen in 47 multiple myeloma cell lines against the NCATS MIPE library collection: EJM_DSMZ cell viability assay (AID 1918926; further: nearly all actives have a fitted effect of over 30% in size). In outline:
as §2

Assay [4] can be described thus: Quantitative High-Throughput drug screen in 47 multiple myeloma cell lines against the NCATS MIPE library collection: ARP1_JJKsccF8 cell viability assay (AID 1918928; further: nearly all actives have a fitted effect of over 40% in size). In outline: (§3)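 CellTiter-Glo luminescence after 48 h exposure gives viability, scaled between DMSO-only (100%) and media-only (0%) controls. Library compounds are pinned onto 500 myeloma cells per well, incubated at 37C with 5% CO2.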

Assay [5] can be described thus: Quantitative High-Throughput drug screen in 47 multiple myeloma cell lines against the NCATS MIPE library collection: ARD_JJKsccE7 cell viability assay (AID 1918929). In a few lines: as §2
The nature of assay [6]: Quantitative High-Throughput drug screen in 47 multiple myeloma cell lines against the NCATS MIPE library collection: Karpas620_DSMZ cell viability assay (AID 1918959). Further: nearly all actives have a fitted effect of over 30% in size. In a few lines: as §1
Assay [7] can be described thus: Quantitative High-Throughput drug screen in 47 multiple myeloma cell lines against the NCATS MIPE library collection: KMM1_JCRB cell viability assay (AID 1918960). Further: nearly all actives have a fitted effect of over 30% in size. In a few lines:
as §3

Assay [8] is described as follows: Quantitative High-Throughput drug screen in 47 multiple myeloma cell lines against the NCATS MIPE library collection: JIM3_ECACC cell viability assay (AID 1918963; further: nearly all actives have a fitted effect of over 35% in size). In outline: as §1
The nature of assay [9]: Quantitative High-Throughput drug screen in 47 multiple myeloma cell lines against the NCATS MIPE library collection: JIM1_ECACC cell viability assay (AID 1918964). In outline:
as §2

Assay [10] in a line: Quantitative High-Throughput drug screen in 47 multiple myeloma cell lines against the NCATS MIPE library collection: INA6_PLB cell viability assay (AID 1918965; further: nearly all actives have a fitted effect of over 55% in size). In a few lines:
as §1

Assay [11] in a line: Quantitative High-Throughput drug screen in 47 multiple myeloma cell lines against the NCATS MIPE library collection: JJN3_DSMZ cell viability assay (AID 1918966; further: nearly all actives have a fitted effect of over 50% in size). In outline: as §2
Assay [12] is described as follows: Quantitative High-Throughput drug screen in 47 multiple myeloma cell lines against the NCATS MIPE library collection: H1112_PLB cell viability assay (AID 1918967; further: nearly all actives have a fitted effect of over 30% in size). In outline:
as §2

A short description of assay [13]: Quantitative High-Throughput drug screen in 47 multiple myeloma cell lines against the NCATS MIPE library collection: Karpas25_ECACC cell viability assay (AID 1918968; further: nearly all actives have a fitted effect of over 35% in size). In outline: as §2
The nature of assay [14]: Quantitative High-Throughput drug screen in 47 multiple myeloma cell lines against the NCATS MIPE library collection: KMS27_JCRB cell viability assay (AID 1918970). Further: nearly all actives have a fitted effect of over 30% in size. In a few lines:
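Myeloma cells (500 per well) were exposed to MIPE 4.0 compounds for 48 h at 37 °C, 5% CO2; viability was read as ATP luminescence with CellTiter-Glo, normalized to DMSO-only (100%) and media-only (0%) wells.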

The nature of assay [15]: Quantitative High-Throughput drug screen in 47 multiple myeloma cell lines against the NCATS MIPE library collection: AMO1_DSMZ cell viability assay (AID 1918927; further: nearly all actives have a fitted effect of over 30% in size). In a few lines: as §2
A short description of assay [16]: Quantitative High-Throughput drug screen in 47 multiple myeloma cell lines against the NCATS MIPE library collection: KHM11_PLB cell viability assay (AID 1918962). Further: nearly all actives have a fitted effect of over 35% in size. In outline: as §1
Potency means the concentration at half of the fitted maximal effect.

Take `Cc1ccc(C(=O)Nc2cccc(C(F)(F)F)c2)cc1Nc1nc(-c2cccnc2)nc2c1cnn2C`: the Potency in [1] was 9.35 µM (active); in [2], 5.26 µM (active); in [3] it was 18.7 µM (active); in assay [4], 10.5 µM (active); in assay [8] it was 10.5 µM (active); in [10], 11.8 µM (active). The Potency in [11] is 18.7 µM (active); in assay [12] it was 14.8 µM (active); in [13], 13.2 µM (active). Also, the Potency result in [5], in [6], in assay [7], in [9] and in assay [14] was “inactive” in each case.

For the compound `CC(C)OC(=O)CCCC=CC[C@@H]1[C@H](C=C[C@@H](O)COc2cccc(C(F)(F)F)c2)[C@H](O)C[C@@H]1O`, the Potency in assay [1] was 29.6 µM (active); in [2] it was 14.8 µM (active); in assay [4], 20.9 µM (active); in assay [16], 23.5 µM (active); in assay [8], 20.9 µM (active); in assay [10], 11.8 µM (active). Moreover, the Potency was 18.7 µM (active) in [12] and 16.6 µM (active) in assay [13]. Also, the Potency result in assay [15], in assay [5], in assay [6], in assay [7] and in assay [9] was “inactive” each time.

As for `O=c1cc(N2CCOCC2)oc2c(-c3cccc4c3sc3ccccc34)cccc12`, the Potency in [1] is 20.9 µM (active); in assay [2], 3.32 µM (active); in assay [15] it was 5.26 µM (active); in assay [5] it was 11.8 µM (active); in assay [6] it was 16.6 µM (active); in [7], 5.9 µM (active). In addition, the Potency in assay [16] was 5.9 µM (active); in assay [9], 2.96 µM (active); in [11], 14.8 µM (active); in assay [12], 16.6 µM (active); in assay [13], 4.18 µM (active); in assay [14], 18.7 µM (active).

Regarding `CO[C@H]1C(=O)[C@]2(C)[C@@H](OC)C[C@H]3OC[C@@]3(OC(C)=O)[C@H]2[C@H](OC(=O)c2ccccc2)[C@]2(O)C[C@H](OC(=O)[C@H](O)[C@@H](NC(=O)OC(C)(C)C)c3ccccc3)C(C)=C1C2(C)C`, the Potency result in [1], in [2], in assay [3], in [4], in assay [7] and in assay [10] was “inactive” throughout. In addition, the Potency result in assay [12] and in assay [13] was “inactive” throughout.

Turning to `O=C1C[C@@H](c2ccc(O)cc2)Oc2cc(O)cc(O)c21`, the Potency result in assay [1], in assay [2], in [3], in [4], in assay [6] and in assay [9] was “inactive” throughout. Moreover, the Potency result in assay [12] and in [13] was “inactive” each time. Also, the Potency in assay [14] is 0.0118 µM (active).

For the compound `CCN(CC)CCOc1ccc(C(=C(Cl)c2ccccc2)c2ccccc2)cc1`, the Potency entry in assay [1], in assay [4], in assay [8], in assay [10] and in assay [13] was “inactive” each time. For the same compound, the results for the Potency in assay [2] and in assay [15] were 29.6 µM (active) and 18.7 µM (active), respectively.

With `C[C@H]1[C@H](NC(=O)C(=NOC(C)(C)C(=O)O)c2csc(N)n2)C(=O)N1S(=O)(=O)O`, the Potency result in assay [1], in assay [2], in assay [3], in [15], in assay [5] and in assay [6] was “inactive” in each case. For the same compound, the Potency result in assay [7], in assay [16], in assay [8], in [12] and in assay [14] was “inactive” in each case.

Regarding `CC(=Cc1ccccc1)C=C1SC(=S)N(CC(=O)O)C1=O`, the Potency result in [1], in assay [2], in [3], in assay [15], in assay [5] and in [7] was “inactive” in each case. In addition, the Potency result in assay [16], in [10], in assay [12] and in [13] was “inactive” each time. For the same compound, the Potency in [14] is 0.59 µM (active).

In the case of `CCc1ccc(C=C2SC(=S)NC2=O)cc1`, the Potency entry in assay [1], in [2], in assay [3], in assay [4], in assay [9] and in assay [12] was “inactive” each time. Moreover, in [10], the Potency is 2.35 µM (active).

For `C[N+]1(C)[C@@H]2CC(OC(=O)[C@H](CO)c3ccccc3)C[C@H]1[C@H]1O[C@@H]12` (stereo partly specified), the Potency entry in assay [1], in assay [2], in [3], in assay [15], in assay [6] and in assay [7] was “inactive” throughout. The Potency entry in [9], in [12] and in assay [14] was “inactive” in each case.

As to `COc1cccc2c1CCCC2CCCN1CCN(C2CCCCC2)CC1` (stereo unspecified), the Potency was 23.5 µM (active) in assay [1]; 16.6 µM (active) in assay [2]; 23.5 µM (active) in assay [15]; 18.7 µM (active) in assay [4]; 18.7 µM (active) in assay [6]; 18.7 µM (active) in assay [7]. Also, the Potency was 18.7 µM (active) in [16]; 23.5 µM (active) in [8]; 16.6 µM (active) in assay [10]; 18.7 µM (active) in assay [13]; 16.6 µM (active) in [14].

In the case of `Cc1ccc(F)c(NC(=O)Nc2ccc(-c3cccc4[nH]nc(N)c34)cc2)c1`, the Potency in assay [1] is 14.8 µM (active); in [2], 13.2 µM (active); in [15], 10.5 µM (active); in assay [4], 26.4 µM (active); in [5], 3.32 µM (active); in assay [6], 20.9 µM (active). The Potency is 4.18 µM (active) in [7]; 8.33 µM (active) in [16]; 7.43 µM (active) in [8]; 1.87 µM (active) in assay [9]; 16.6 µM (active) in assay [10]; 10.5 µM (active) in [12]. Besides, the Potency in assay [13] is 26.4 µM (active); in assay [14] it was 10.5 µM (active).

On to `CN1C[C@H]2c3ccccc3Oc3ccc(Cl)cc3[C@@H]2C1`, for which the Potency result in assay [1], in [2], in [3], in assay [4], in assay [8] and in assay [12] was “inactive” in each case. Besides, in assay [13], the Potency result was “inactive”.

With `CCn1cc(C(=O)O)c(=O)c2ccc(C)nc21`, the Potency result in assay [1], in [2], in assay [3], in assay [5], in assay [6] and in assay [7] was “inactive” in each case. Besides, the Potency entry in assay [8], in [9], in assay [12], in assay [13] and in assay [14] was “inactive” in each case.

Consider `N#CC(=C(N)Sc1ccccc1N)C(C#N)=C(N)Sc1ccccc1N`, for which the Potency in assay [1] is 7.43 µM (active); in [2], 16.6 µM (active); in [3], 10.5 µM (active); in assay [15], 18.7 µM (active); in assay [5], 20.9 µM (active); in [6], 16.6 µM (active). In addition, the Potency in assay [7] was 18.7 µM (active); in assay [16], 0.662 µM (active); in [9] it was 16.6 µM (active); in assay [10], 16.6 µM (active); in assay [13], 8.33 µM (active); in [14] it was 18.7 µM (active).
